Source: PubChem BioAssay (several laboratories)
In the library only some 3.4% were active in any assay of this set; here they are far more common.
MEKK2 WT-MEK5: raises or lowers MEK5 binding to wildtype human MEKK2 PB1 domain | bead flow cytometry, Alexa488-MEK5 binding to MEKK2 WT; actives lie on both sides | binding response (% of control), % at 10 µM | hit rate 1.1% among 290,000 | AID 1531; in the data active means binding response below about 67% or above about 130%
MEKK2 mut-MEK5: signal of MEK5 binding to mutant human MEKK2 PB1 domain | bead flow cytometry, Alexa488-MEK5 binding to MEKK2 mutant | percent response, % at 10 µM | hit rate 0.35% among 290,000; in the data active means percent response above about 24%, passing the limit was not always enough
NTR1 ag: NTR1 (human) agonism; P30989; NTR1-U2OS beta-arrestin-GFP spot imaging, agonist mode; activation, % at 20 µM; hit rate 0.17% among 330,000; AID 493036;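 active means activation at or above 40% of the spot to cytoplasm intensity ratio, with at least 20 cells analyzed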;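 further: 0% = DMSO without peptide and 100% = 100 nM NTR1 peptide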
Target sequence (P30989 whole entry, looked up): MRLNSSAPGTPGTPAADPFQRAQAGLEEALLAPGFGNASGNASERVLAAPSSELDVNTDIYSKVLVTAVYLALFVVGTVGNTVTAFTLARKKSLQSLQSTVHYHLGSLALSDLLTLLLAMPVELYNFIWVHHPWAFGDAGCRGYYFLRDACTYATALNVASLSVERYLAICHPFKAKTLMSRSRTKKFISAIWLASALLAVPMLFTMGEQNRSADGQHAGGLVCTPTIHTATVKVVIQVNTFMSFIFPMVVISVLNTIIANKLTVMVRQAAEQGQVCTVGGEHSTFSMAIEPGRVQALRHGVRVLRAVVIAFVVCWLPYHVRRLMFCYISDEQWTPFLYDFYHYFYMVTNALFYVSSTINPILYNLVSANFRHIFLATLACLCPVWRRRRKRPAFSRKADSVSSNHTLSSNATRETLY
ANO1 block: mouse TMEM16A channel inhibition, primary screen; Q8BHY3; normalized B-score (activity score, 25-100; higher = stronger inhibition) at 10 µM; HEK293 TMEM16A/YFP iodide influx fluorescence, ionomycin; hit rate 1.2% among 310,000;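 active means ratio plate-corrected score three or more library SD toward inhibition, starting fluorescence score within five deviations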;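 further: score derived from kinetic fluorescence span divided by baseline fluorescence per well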
MEKK3 PB1 HTS: modulators (inhibitors or enhancers) of MEK5 binding to human MEKK3 PB1 domain | Q99759 | bead-based flow cytometry, Alexa488-MEK5 binding to MEKK3; actives lie on both sides; 0 = blocked by unlabeled MEK5, 100 = vehicle | binding response (% of control), % at 10 µM | hit rate 1.4% among 290,000;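 active means binding response more than 3 SD above or below the average of its plate-row segment, actives on both sides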;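 further: Alexa488 bead fluorescence after subtracting the streptavidin-only scavenger bead signal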
TMEM16A act: activates or potentiates the mouse TMEM16A chloride channel; Q8BHY3; HEK293 TMEM16A/YFP-H148Q/I152L, iodide quench fluorescence; stronger effect = lower value; B-score at 10 µM; hit rate 0.3% among 340,000; AID 623877;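 active means fluorescence-ratio B-score plate-corrected deviation score at least 3 library SD below zero, with starting fluorescence score within 5 deviations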;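 further: channel opened by trigger with iodide after compound preincubation; score built on the fluorescence ratio of max minus min over baseline; more negative score means more quench and so TMEM16A activation or potentiation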
MEKK2wt confirm: raises or lowers MEK5 binding to wildtype human MEKK2, retest | binding response (% of control), % at 10 µM | bead flow cytometry, Alexa488-MEK5 binding to MEKK2 WT; actives lie on both sides | hit rate 2.4% among 5,900 | shares compounds with MEKK3 PB1 HTS; in the data active means binding response below about 16% or above about 210%; inactive means in between
MEKK2mut-MEK5: signal of MEK5 binding to mutant human MEKK2, retest; shares compounds with MEKK3 PB1 HTS; bead flow cytometry, Alexa488-MEK5 binding to MEKK2 mutant; percent response, % at 10 µM; hit rate 2% among 5,900; in the data active means percent response mostly above about 71%, no sharp cut-off; inactive means mostly below about 38%;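 further: higher means compound restores mutant binding toward wildtype level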
MEKK3-MEK5 inh: confirmation of inhibitors of MEK5 binding to human MEKK3. shares compounds with MEKK3 PB1 HTS. bead flow cytometry, Alexa488-MEK5 binding to MEKK3; stronger effect = lower value. hit rate 1.8% among 5,900. binding response (% of control), % at 10 µM. AID 1894;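 active means binding response below 72% of control, or above a set upper limit, though filed actives all read lower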;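 further: 100% = DMSO only wells and 0% = binding blocked by excess unlabeled MEK5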
Starred values were filed as active, the others as inactive; i = inactive; . = not tested or not shown; [ ] = dose if it differs, or a comment.

SMILES	MEKK2 WT-MEK5	MEKK2 mut-MEK5	NTR1 ag	ANO1 block	MEKK3 PB1 HTS	TMEM16A act	MEKK2wt confirm	MEKK2mut-MEK5	MEKK3-MEK5 inh
COc1ccc([C@H]2/C=C\CN(C(=O)C3CCCC3)[C@@H](C)C(=O)N2Cc2ccc(F)cc2)cc1	99.0	1.0	5.3	i	104.0	i	.	.	.
CCNC(=S)N1CCN(S(=O)(=O)c2cccc(C(F)(F)F)c2)CC1	110.0	0.0	-1.1	i	151.0*	i	105.0	1.0	103.0
O=C1c2cc(Cl)ccc2OC2(CCNCC2)C12CC(c1ccc(Cl)cc1)=NO2 (stereo unspecified)	162.0*	20.0	1.2	i	115.0	i	133.0	15.0	103.0
CNC(=O)c1sc(N2N=C3/C(=C\c4ccccc4)CCCC3C2c2ccccc2)nc1C (stereo unspecified)	.	.	.	.	.	i	.	.	.
Cc1ccc(-c2noc(CSc3nnc(-c4ccncc4)n3-c3ccc(C)cc3)n2)cc1	100.0	0.0	1.2	i	101.0	i	.	.	.
O=S(=O)(N/N=C\c1cn(-c2ccccc2)nc1-c1ccccc1)c1ccccc1	119.0	11.0	1.6	i	126.0*	i	103.0	-1.0	108.0
Cn1cccc1CC(=O)N/N=C/c1ccc(Cl)c([N+](=O)[O-])c1	100.0	-5.0	1.1	i	102.0	i	.	.	.
Cc1cc(Br)c(NC(=O)CSc2n[nH]c(N)n2)c(Br)c1	.	.	0.3	.	.	i	.	.	.
CN(Cc1ccccc1)C(=O)c1ccc2c(c1)NC(=O)C(N1CCOCC1)S2 (stereo unspecified)	105.0	6.0	.	.	102.0	i	.	.	.
C=CC[C@H]1CC(C)=C[C@H](CC=C)N1	203.0*	195.0*	-2.1	i	117.0	i	99.0	-3.0	100.0
Nc1nonc1C(=O)NCCNCc1ccccc1OCc1ccc(F)cc1	153.0*	17.0	0.7	i	107.0	i	118.0	5.0	102.0
Cc1nn2c(N3CCCC3)c3c(nc2c1-c1ccccc1)CCC3	30.0*[inhibitor]	-13.0	4.5	i	37.0*[inhibitor]	i	96.0	2.0	103.0
O=C1Nc2ccc([N+](=O)[O-])cc2OC1CCN1CCCC1 (stereo unspecified)	114.0	5.0	0.6	i	141.0*	i	101.0	1.0	101.0
CN1/C(=C\C=Nc2cc(S(=O)(=O)N3CCOCC3)ccc2N2CCOCC2)C(C)(C)c2ccccc21	111.0	0.0	-1.1	i	137.0*	i	124.0	10.0	104.0
S=C(NC1CCCCC1)N(CCc1ccccc1)CCc1ccccc1	125.0	51.0*	1.0	i	107.0	i	108.0	0.0	101.0
CCCCNC(=S)N(C)/N=C/c1ccc(OCC(=O)Nc2ccc(OC)cc2)c(OC)c1	107.0	-1.0	0.5	i	142.0*	i	108.0	2.0	101.0
Cc1occc1C(=O)NNC(=S)Nc1ccccc1C(F)(F)F	107.0	9.0	-1.3	i	97.0	i	.	.	.
O=C(CSCc1ccccc1)N=Nc1c(O)[nH]c2ccccc12	102.0	-1.0	-0.7	i	103.0	i	.	.	.
COc1ccc(OC)c(-n2c(=O)c3ccccc3c3ccccc3c2=O)c1	99.0	0.0	4.1	i	72.0*[inhibitor]	i	98.0	1.0	98.0
COc1cc(S(=O)(=O)NCc2ccncc2)ccc1Br	99.0	-1.0	-0.2	i	97.0	i	.	.	.
COc1ccc(/C=N/Nc2cc(C)nc3c(C)cccc23)cc1	279.0*	71.0*	26.9	i	116.0	i	197.0	45.0	104.0
COCc1cc(C)nc(SCC(=O)N2CCC(C)CC2)c1C#N	8.0*[inhibitor]	-37.0	0.0	i	6.0*[inhibitor]	i	112.0	7.0	106.0
COc1cc(CNCCc2ccc(S(N)(=O)=O)cc2)ccc1OCc1ccc(Cl)cc1	232.0*	71.0*	2.4	i	105.0	i	150.0	20.0	108.0
Cc1csc2c(SCC(=O)NNC(=O)C(Cl)Cl)ncnc12	97.0	-6.0	1.3	i	99.0	i	.	.	.
CC1CCN(S(=O)(=O)N2CCC(C(=O)NCCN3CCOCC3)CC2)CC1	83.0	-13.0	-1.1	i	77.0	i	.	.	.
SMILES	MEKK2 WT-MEK5	MEKK2 mut-MEK5	NTR1 ag	ANO1 block	MEKK3 PB1 HTS	TMEM16A act	MEKK2wt confirm	MEKK2mut-MEK5	MEKK3-MEK5 inh
CCSC1=NCCN1S(=O)(=O)c1ccccc1	58.0	-16.0	-0.8	i	50.0*[inhibitor]	i	103.0	-2.0	106.0
CCOC(=O)Cn1c(COc2ccccc2OC)[n+](C)c2ccccc21	.	.	-1.7	i	.	i	.	.	.
COc1cccc(C(=O)COc2cccc(NC(=O)c3ccco3)c2)c1	90.0	-6.0	-1.2	i	99.0	i	.	.	.
COc1ccc(C2C(C(=O)c3cccs3)=C(O)C(=O)N2CCN2CCOCC2)c(OC)c1 (stereo unspecified)	101.0	3.0	-2.0	i	102.0	i	.	.	.
COc1ccccc1NS(=O)(=O)c1cccc(C(=O)NN=C2CCCC2)c1	101.0	-4.0	-2.2	i	107.0	i	.	.	.
Cc1ccc(NCC(=O)N/N=C/c2ccncc2)cc1	127.0	6.0	-0.7	i	137.0*	i	110.0	8.0	108.0
O=C(Cc1ccc(Cl)cc1)N/N=C/c1cccc(O)c1	105.0	10.0	1.9	i	98.0	i	.	.	.
[O-]/C(=C(\C(=S)NCc1ccccc1)[n+]1ccccc1)c1ccc(Cl)s1	81.0	-3.0	-1.0	i	74.0*[inhibitor]	i	102.0	-3.0	102.0
Cc1nn(CCC(N)=S)c2nc(-c3cccs3)cc(C(F)(F)F)c12	104.0	0.0	16.8	i	151.0*	i	105.0	8.0	104.0
N/C(=N\N=C\c1ccco1)SC1CC(=O)N(c2ccc(C(=O)O)cc2)C1=O (stereo unspecified)	123.0	5.0	1.1	i	135.0*	i	110.0	0.0	100.0
Cc1c(NC(=S)NC(=O)c2sc3ccccc3c2Cl)cccc1C(=O)O	101.0	1.0	1.8	i	107.0	i	.	.	.
CC(C)(C)NC(=O)C(c1ccccc1)N(Cc1ccco1)C(=O)c1csnn1 (stereo unspecified)	110.0	3.0	-1.0	i	105.0	i	.	.	.
COc1ccc(C(=O)/C=C/c2cn(CN3CCN(C)CC3)c3ccccc23)cc1	.	.	20.7	i	.	i	.	.	.
